From the supplement of paper PMC7411054
Where a name gives a salt, the structure may show the parent alone.

What was measured:
Test in all cases: phenotypically active (imaging signature differs from DMSO and reproducible) at any of 0.3-9 uM (binary (1 = active, 0 = inactive)); higher = active
Conditions in all cases: treatment time: 24 h
[1] = test system: A549-ACTB-RAB5A
Outline: (§1)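 Two criteria together defined phenotypic activity: deviation and reproducibility. Deviation meant ≥3 of 4 wells beyond the 95th percentile of Euclidean distances in solvent control wells, and reproducibility meant a median replicate Pearson correlation above the 95th percentile of non-replicates. Wells had been treated for 24 h at 0.3, 1, 3 or 9 µM in fifteen gene-edited A549, HepG2 and WPMY1 reporter lines before live imaging.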

[2] = test system: A549-CANX-COX4
Outline: as §1

[3] = test system: A549-GM130-SQSTM1
Outline: as §1

[4] = test system: A549-TP53BP1-CLTA
Outline: as §1

[5] = test system: A549-TUBA1B-RELA
Outline: as §1

[6] = test system: HepG2-ACTB-RAB5A
Outline: as §1

[7] = test system: HepG2-CANX-COX4
Outline: as §1

[8] = test system: HepG2-GM130-SQSTM1
Outline: as §1

[9] = test system: HepG2-TP53BP1-CLTA
Outline: as §1

[10] = test system: HepG2-TUBA1B-RELA
Outline: as §1

[11] = test system: WPMY1-ACTB-RAB5A
Outline: as §1

[12] = test system: WPMY1-CANX-COX4
Outline: as §1

[13] = test system: WPMY1-GM130-SQSTM1
Outline: as §1

[14] = test system: WPMY1-TP53BP1-CLTA
Outline: as §1

[15] = test system: WPMY1-TUBA1B-RELA
Outline: as §1

Measured: phenotypically active

NC(=O)c1cccnc1 [Nicotinamide]
inactive: [1] 0 | [2] 0 | [3] 0 | [4] 0 | [5] 0 | [6] 0 | [7] 0 | [8] 0 | [9] 0 | [10] 0 | [11] 0 | [12] 0 | [13] 0 | [14] 0 | [15] 0

O=C(Nc1cccnc1)c1cc(-c2ccnc(F)c2)ccc1OCc1ccccc1
inactive: [1] 0 | [2] 0 | [3] 0 | [4] 0 | [5] 0 | [6] 0 | [7] 0 | [8] 0 | [9] 0 | [10] 0 | [11] 0 | [12] 0 | [13] 0 | [14] 0 | [15] 0

Cc1ccc([N+](=O)[O-])cc1S(=O)(=O)N(C)C
inactive: [1] 0 | [2] 0 | [3] 0 | [4] 0 | [5] 0 | [6] 0 | [7] 0 | [8] 0 | [9] 0 | [10] 0 | [11] 0 | [12] 0 | [13] 0 | [14] 0 | [15] 0

COc1cc2c(cc1OC)CC(=O)N(CCCN(C)C[C@H]1Cc3cc(OC)c(OC)cc31)CC2 [ivabridine]
inactive: [1] 0 | [2] 0 | [3] 0 | [4] 0 | [5] 0 | [6] 0 | [7] 0 | [8] 0 | [9] 0 | [10] 0 | [11] 0 | [12] 0 | [13] 0 | [14] 0 | [15] 0

COc1ccc(C(=O)C2CCN(CC(=O)N(Cc3nc4c(c(=O)[nH]3)COCC4)CC3CC3)CC2)cc1
inactive: [1] 0 | [2] 0 | [3] 0 | [4] 0 | [5] 0 | [6] 0 | [7] 0 | [8] 0 | [9] 0 | [10] 0 | [11] 0 | [12] 0 | [13] 0 | [14] 0 | [15] 0

COCCc1ccc(OCC(O)CNC(C)C)cc1 (stereo not given) [metoprolol]
inactive: [1] 0 | [2] 0 | [3] 0 | [4] 0 | [5] 0 | [6] 0 | [7] 0 | [8] 0 | [9] 0 | [10] 0 | [11] 0 | [12] 0 | [13] 0 | [14] 0 | [15] 0

CCCCN1C[C@H](O)[C@@H](O)[C@H](O)[C@H]1CO [Miglustat hydrochloride]
inactive: [1] 0 | [2] 0 | [3] 0 | [4] 0 | [5] 0 | [6] 0 | [7] 0 | [8] 0 | [9] 0 | [10] 0 | [11] 0 | [12] 0 | [13] 0 | [14] 0 | [15] 0

CC(C)(C)NC[C@H](O)COc1nsnc1N1CCOCC1 [timolol]
inactive: [1] 0 | [2] 0 | [3] 0 | [4] 0 | [5] 0 | [6] 0 | [7] 0 | [8] 0 | [9] 0 | [10] 0 | [11] 0 | [12] 0 | [13] 0 | [14] 0 | [15] 0

NNCCc1ccccc1 [phenelzine]
inactive: [1] 0 | [2] 0 | [3] 0 | [4] 0 | [5] 0 | [6] 0 | [7] 0 | [8] 0 | [9] 0 | [10] 0 | [11] 0 | [12] 0 | [13] 0 | [14] 0 | [15] 0

CCCc1nc(C)c2c(C)nc3ccc(OC)nc3n12
inactive: [1] 0 | [2] 0 | [3] 0 | [4] 0 | [5] 0 | [6] 0 | [7] 0 | [8] 0 | [9] 0 | [10] 0 | [11] 0 | [12] 0 | [13] 0 | [14] 0 | [15] 0

O=C(Nc1cc(C(F)(F)F)cc(C(F)(F)F)c1)c1cnc(Cl)nc1C(F)(F)F
inactive: [1] 0 | [2] 0 | [3] 0 | [4] 0 | [5] 0 | [6] 0 | [7] 0 | [8] 0 | [9] 0 | [10] 0 | [11] 0 | [12] 0 | [13] 0 | [14] 0 | [15] 0

CCOc1cc([C@@H](CS(C)(=O)=O)N2C(=O)c3cccc(NC(C)=O)c3C2=O)ccc1OC [apremilast]
inactive: [1] 0 | [2] 0 | [3] 0 | [4] 0 | [5] 0 | [6] 0 | [7] 0 | [8] 0 | [9] 0 | [10] 0 | [11] 0 | [12] 0 | [13] 0 | [14] 0 | [15] 0

COCc1nc2c([nH]1)c(=O)n(C)c(=O)n2CC(C)C
inactive: [1] 0 | [2] 0 | [3] 0 | [4] 0 | [5] 0 | [6] 0 | [7] 0 | [8] 0 | [9] 0 | [10] 0 | [11] 0 | [12] 0 | [13] 0 | [14] 0 | [15] 0

CCCCN1CCCCC1C(=O)Nc1c(C)cccc1C (stereo not given) [bupivacaine]
inactive: [1] 0 | [2] 0 | [3] 0 | [4] 0 | [5] 0 | [6] 0 | [7] 0 | [8] 0 | [9] 0 | [10] 0 | [11] 0 | [12] 0 | [13] 0 | [14] 0 | [15] 0

Cc1ccc(N(CC2=NCCN2)c2cccc(O)c2)cc1 [phentolamine]
inactive: [1] 0 | [2] 0 | [3] 0 | [4] 0 | [5] 0 | [6] 0 | [7] 0 | [8] 0 | [9] 0 | [10] 0 | [11] 0 | [12] 0 | [13] 0 | [14] 0 | [15] 0

CC(C)[C@](O)(c1ccc2cc(OC(F)F)c(OC(F)F)cc2c1)c1c[nH]nn1
inactive: [1] 0 | [2] 0 | [3] 0 | [4] 0 | [5] 0 | [6] 0 | [7] 0 | [8] 0 | [9] 0 | [10] 0 | [11] 0 | [12] 0 | [13] 0 | [14] 0 | [15] 0

CCc1cccc2c3c([nH]c12)C(CC)(CC(=O)O)OCC3 (stereo not given) [etodolac]
inactive: [1] 0 | [2] 0 | [3] 0 | [4] 0 | [5] 0 | [6] 0 | [7] 0 | [8] 0 | [9] 0 | [10] 0 | [11] 0 | [12] 0 | [13] 0 | [14] 0 | [15] 0

CCCN(CCC)CCc1cccc2c1CC(=O)N2 [ropinirole]
inactive: [1] 0 | [2] 0 | [3] 0 | [4] 0 | [5] 0 | [6] 0 | [7] 0 | [8] 0 | [9] 0 | [10] 0 | [11] 0 | [12] 0 | [13] 0 | [14] 0 | [15] 0

Nc1ncnc2c1ncn2[C@@H]1O[C@H](CO)C[C@H]1O [Cordycepin]
inactive: [1] 0 | [2] 0 | [3] 0 | [4] 0 | [5] 0 | [6] 0 | [7] 0 | [8] 0 | [9] 0 | [10] 0 | [11] 0 | [12] 0 | [13] 0 | [14] 0 | [15] 0

COC(=O)C1=C(C)NC(C)=C(C(=O)OC(C)C)C1c1cccc2nonc12 (stereo not given) [isradipine]
inactive: [1] 0 | [2] 0 | [3] 0 | [4] 0 | [5] 0 | [6] 0 | [7] 0 | [8] 0 | [9] 0 | [10] 0 | [11] 0 | [12] 0 | [13] 0 | [14] 0 | [15] 0

COc1ccc([C@@H]2CC(=O)c3c(O)cc(O)cc3O2)cc1O [Hesperetin]
inactive: [1] 0 | [2] 0 | [3] 0 | [4] 0 | [5] 0 | [6] 0 | [7] 0 | [8] 0 | [9] 0 | [10] 0 | [11] 0 | [12] 0 | [13] 0 | [14] 0 | [15] 0

CC(C)(C)NC[C@H](O)COc1cccc2c1CCCC2=O [levobunolol]
inactive: [1] 0 | [2] 0 | [3] 0 | [4] 0 | [5] 0 | [6] 0 | [7] 0 | [8] 0 | [9] 0 | [10] 0 | [11] 0 | [12] 0 | [13] 0 | [14] 0 | [15] 0

CC(C[N+](C)(C)C)OC(N)=O (stereo not given) [bethanechol]
inactive: [1] 0 | [2] 0 | [3] 0 | [4] 0 | [5] 0 | [6] 0 | [7] 0 | [8] 0 | [9] 0 | [10] 0 | [11] 0 | [12] 0 | [13] 0 | [14] 0 | [15] 0

COc1ccc2c(c1)N(C(C)=O)[C@H]1[C@@H]3CO[C@H](C)[C@@H]4CN5CC[C@]21[C@@H]5C[C@H]34 [Strychnospermine]
inactive: [1] 0 | [2] 0 | [3] 0 | [4] 0 | [5] 0 | [6] 0 | [7] 0 | [8] 0 | [9] 0 | [10] 0 | [11] 0 | [12] 0 | [13] 0 | [14] 0 | [15] 0
